The values below come from PubChem BioAssay.

The nature of assay [1]: rapamycin-like changes in RPL19A-GFP expression – cell-based, S. cerevisiae, multiplex flow cytometry, primary screen (AID 1862; in the data active = percent of DMSO control GFP below about 86%;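 also: lower values mimic rapamycin by blocking the RPL19A rise seen in DMSO cells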). Conditions: S. cerevisiae RPL19A-GFP strain, flow cytometry fluorescence, 3 h; at 10 µM; stronger effect = lower value. (In general: Flow cytometry measures light scatter and fluorescence of single cells or particles in a stream.)
A short description of assay [2]: TOR pathway GLN3 branch reporter MEP2-GFP changes – S. cerevisiae, multiplex flow cytometry, primary screen (AID 1867;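 active = GFP response, as percent of the DMSO control, above the screen-wide mean plus 3 SD, about 139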;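 also: median GFP channel fluorescence of barcode-gated MEP2-GFP cells measured by flow cytometry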). To be noted: S. cerevisiae MEP2-GFP strain, 3 h, at 10 µM, stronger effect = higher value.
Assay [3] is described as follows: TOR pathway RTG branch CIT2 reporter changes – S. cerevisiae, GFP fusion, multiplex flow cytometry, primary screen (AID 1870;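 active = percent response above a set limit, the screen-wide mean plus 3 SD, cut at about 130% in these data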;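 also: barcoded CIT2-GFP strain pooled with four other GFP strains with rapamycin as positive control; median GFP fluorescence per well over plate mean of DMSO wells so 100% = DMSO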). Conditions: S. cerevisiae CIT2-GFP expression, 3 h, at 10 µM, stronger effect = higher value.
A short description of assay [4]: TOR pathway LAP4-GFP level changes – S. cerevisiae, multiplex flow cytometry, primary screen (AID 1873;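 active = GFP signal, as percent of the solvent control, above the screen mean plus 3 SD, about 149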). Conditions: S. cerevisiae LAP4-GFP expression, 3 h, at 10 µM, stronger effect = higher value.
A short description of assay [5]: yeast AGP1-GFP level changes, GLN3 branch – cell-based, multiplex flow cytometry, S. cerevisiae, primary screen (AID 1887;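 active = GFP signal above the screen-wide mean plus 3 SD, that is over about 124.5% of the solvent control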;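 also: AGP1-GFP fusion strain of S. cerevisiae within a five-strain barcoded multiplex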). Conditions: 3 h, at 10 µM, stronger effect = higher value.
Assay [6] is described as follows: reduced mouse 2C T cell binding to pMHC/ICAM-1 vesicles – MLPCN validation set, flow cytometry, LFA-1/ICAM-1 modulator project, pilot screen (AID 2523;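 active = response below a set limit, under 55% cells CD8-positive and vesicle-bound, and CD8 cells' 90th-percentile brightness under 279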;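 as to vesicle binding response: mean PE anti-B7-1 fluorescence of CD8+ cells relative to row control; 100% = QL9-loaded vesicles with DMSO vehicle in the same plate row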). Conditions: 2C mouse CD8+ T cells, at 7 µM, stronger effect = lower value; double positive events: measured here: CD8+/vesicle+ event percentage.
The target of assay [7] is Integrin beta-1 (Homo sapiens) + Integrin alpha-4 (Homo sapiens) (UniProt P13612+P05556). Put plainly: alpha4beta1 integrin LIBS antibody binding reduction – U937 cells, HUTS-21 mAb, flow cytometry, validation set, VLA-4 allosteric modulator project, pilot screen (AID 2674;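 active = inhibition above 50%, about 3 SD of the validation set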;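 also: antibody binding induced by the VLA-4 ligand LDV present at three times its Kd; 0% = LDV ligand with antibody and no compound and 100% = antibody without LDV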). To be noted: HUTS-21 LIBS mAb binding, at 6.7 µM, stronger effect = higher value.
Assay [8] can be described thus: calorie-restriction mimetic ROS inhibitors, yeast – validation compound set, pilot screen (AID 2706;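 active = superoxide response below 65% of plate, a cut near 3 SD across the whole screen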;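 also: yeast exposed to compound for one week at 30 degrees C before staining; 100% = mean of all compound wells on the same plate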). Conditions: S. cerevisiae aging, superoxide DHE fluorescence; at 10 µM; stronger effect = lower value.
Assay [9] concerns the target Beta-adrenergic receptor kinase 1 (Homo sapiens) (UniProt P25098). Put plainly: GRK2 binders displacing RNA aptamer, biochemical, validation, human GRK2, bead flow cytometry (AID 488806;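 active = aptamer binding inhibition above 30%, about 3 SD of noise from non-fluorescent compounds; inactive = inhibition at or below 30%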). To be noted: bead-bound GRK2, FAM-aptamer displacement, at 10 µM, stronger effect = higher value.
The target of assay [10] is Beta-2 adrenergic receptor (Homo sapiens) (UniProt P07550). Put plainly: agonist-induced loss of surface beta2AR – cell-based, FAP fluorogen, flow cytometry, validation set, pilot screen (AID 504459;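 active = percent response above 42, roughly 3 SD of non-fluorescent test compounds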;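 also: agonist-driven loss of surface beta2AR via internalization measured by FAP dye flow cytometry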). Conditions: Am2.2-beta2AR cells, at 10 µM, stronger effect = higher value.
For assay [11], the target named is AP-2 complex subunit beta (Homo sapiens) (UniProt P63010). Put plainly: beta-arrestin/AP2 interaction blockers – biochemical, validation set, GST-AP2 beads, flow cytometry, pilot screen (AID 504541;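 active = inhibition above 54%, about 3 SD of non-fluorescent compounds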;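 also: AP2 carries R879A mutation and is captured from E. coli lysate; bead-bound FITC arrestin peptide fluorescence measuring arrestin peptide binding to AP2; 0% = DMSO wells and 100% = excess unlabeled arrestin peptide control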). To be noted: FITC arrestin peptide, at 10 µM, stronger effect = higher value.
A short description of assay [12]: cytosolic pH regulators acting via V-ATPase – S. cerevisiae, pHLuorin, HTS validation (AID 504600; in the data active = response above about 15%;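 also: plate controls were DMSO for no effect and reference compound for full effect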). To be noted: V-ATPase proton transport, at 10 µM, stronger effect = higher value.
Assay [13] concerns anti-desmoglein-3 scFv antibody binding to human DSG3. Put plainly: blockers of pathogenic pemphigus antibody–desmoglein-3 binding – biochemical, validation compound set, bead-based, flow cytometry, pilot screen (AID 588368;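 active = binding below the plate cutoff, the plate median minus 3 SD, with a reading above zero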;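 also: signal is the median channel fluorescence of bead-bound GFP antibody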). Conditions: Protein G beads, DSG3-Fc, scFv-GFP binding, at 10 µM, stronger effect = lower value.
For assay [14], the system named is Botulinum neurotoxin type F light chain protease (Clostridium botulinum). Put plainly: Clostridium botulinum type F light chain protease inhibitors, microsphere substrate cleavage, validation (AID 588459). To be noted: multiplex microsphere protease substrate cleavage assay, flow cytometry; at 10 µM; stronger effect = higher value.
Assay [15] deals with Botulinum neurotoxin type A (Clostridium botulinum) (UniProt P0DPI0). Put plainly: BoNT/A light chain protease inhibitors, biochemical, multiplex microsphere flow cytometry, validation set (AID 588460). Conditions: at 10 µM, stronger effect = higher value.
Assay [16] has as its target Lethal factor (Bacillus anthracis) (UniProt P15917). Put plainly: Bacillus anthracis lethal factor inhibition, microsphere flow cytometry protease assay, validation at 10 µM (AID 588461). To be noted: multiplex microsphere protease cleavage assay, stronger effect = higher value.
Assay [17] in a line: Nile Red efflux blockade in pump-expressing yeast – validation compound set, multiplex, phenotypic, pilot screen (AID 588506;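 active = efflux inhibition above 0.42, the validation set average plus 4 SD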;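 also: Nile Red retained in cells so higher fluorescence means more efflux inhibition; 0 = negative control wells and 1 = enniatin B 25 µM full block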). Conditions: S. cerevisiae pump-expressing triplex, Nile Red efflux flow cytometry; at 10 µM; stronger effect = higher value.
Assay [18] concerns the target ATP-binding cassette sub-family B member 6 (Homo sapiens) (UniProt Q9NP58). Put plainly: blockers of ABCB6-driven porphyrin uptake – K562-ABCB6 cells, flow cytometry, validation set, pilot screen (AID 588550;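 active = inhibition above the screen-wide mean plus 3 SD, about 51%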;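 also: 0% = DMSO wells and 100% = benzethonium chloride 70 µM positive control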). Conditions: K562-ABCB6 porphyrin accumulation, 1 h, at 10 µM, stronger effect = higher value.
Assay [19] can be described thus: AML differentiation inducers, ER-HoxA9 marrow cells – cell-based, GFP/MAC1 double positive, flow cytometry, validation set, primary screen (AID 588685;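 active = differentiation response of at least 50%, scaled between solvent and reference control, from cells with both markers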;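 also: compound exposure lasts four days before antibody staining and flow analysis; 0% = DMSO wells and 100% = 5 µM fulvestrant positive control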). Conditions: stronger effect = higher value.

Inconclusive results are not listed. Activity calls are given as the source filed them. Unless noted, no rule for the calls is given here.

Sequence of Beta-2 adrenergic receptor (Homo sapiens) (P07550 whole entry, looked up): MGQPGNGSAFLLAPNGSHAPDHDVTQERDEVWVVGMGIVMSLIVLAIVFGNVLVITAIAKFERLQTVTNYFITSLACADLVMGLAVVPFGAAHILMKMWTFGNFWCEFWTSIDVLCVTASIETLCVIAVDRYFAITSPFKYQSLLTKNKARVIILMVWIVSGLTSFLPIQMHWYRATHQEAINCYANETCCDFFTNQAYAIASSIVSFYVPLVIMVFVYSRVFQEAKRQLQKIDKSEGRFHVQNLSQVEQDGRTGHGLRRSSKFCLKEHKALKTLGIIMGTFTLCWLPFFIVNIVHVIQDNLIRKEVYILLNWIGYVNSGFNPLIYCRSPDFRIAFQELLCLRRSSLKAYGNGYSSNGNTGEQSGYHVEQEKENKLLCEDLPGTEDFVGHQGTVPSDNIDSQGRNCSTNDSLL
Sequence of Beta-adrenergic receptor kinase 1 (Homo sapiens) (P25098 whole entry, looked up): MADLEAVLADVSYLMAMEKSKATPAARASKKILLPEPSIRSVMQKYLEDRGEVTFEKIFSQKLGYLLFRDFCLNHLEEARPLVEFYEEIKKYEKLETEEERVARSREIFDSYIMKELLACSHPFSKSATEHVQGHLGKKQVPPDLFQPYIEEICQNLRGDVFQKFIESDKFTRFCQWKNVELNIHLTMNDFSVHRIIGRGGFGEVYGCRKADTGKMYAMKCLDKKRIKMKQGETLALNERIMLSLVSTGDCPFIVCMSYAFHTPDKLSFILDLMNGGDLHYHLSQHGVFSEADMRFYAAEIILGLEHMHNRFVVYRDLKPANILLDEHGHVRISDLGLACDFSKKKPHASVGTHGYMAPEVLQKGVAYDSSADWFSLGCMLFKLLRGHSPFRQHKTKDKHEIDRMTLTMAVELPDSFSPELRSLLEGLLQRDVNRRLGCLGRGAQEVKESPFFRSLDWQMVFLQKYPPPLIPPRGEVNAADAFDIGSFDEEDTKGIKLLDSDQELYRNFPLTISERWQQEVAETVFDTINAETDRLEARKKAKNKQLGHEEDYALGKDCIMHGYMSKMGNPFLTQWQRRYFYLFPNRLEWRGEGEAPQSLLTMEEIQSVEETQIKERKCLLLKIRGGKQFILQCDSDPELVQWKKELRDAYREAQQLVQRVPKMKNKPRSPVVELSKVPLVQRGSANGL
Sequence of Integrin beta-1 (Homo sapiens) + Integrin alpha-4 (Homo sapiens) (P05556 whole entry, looked up): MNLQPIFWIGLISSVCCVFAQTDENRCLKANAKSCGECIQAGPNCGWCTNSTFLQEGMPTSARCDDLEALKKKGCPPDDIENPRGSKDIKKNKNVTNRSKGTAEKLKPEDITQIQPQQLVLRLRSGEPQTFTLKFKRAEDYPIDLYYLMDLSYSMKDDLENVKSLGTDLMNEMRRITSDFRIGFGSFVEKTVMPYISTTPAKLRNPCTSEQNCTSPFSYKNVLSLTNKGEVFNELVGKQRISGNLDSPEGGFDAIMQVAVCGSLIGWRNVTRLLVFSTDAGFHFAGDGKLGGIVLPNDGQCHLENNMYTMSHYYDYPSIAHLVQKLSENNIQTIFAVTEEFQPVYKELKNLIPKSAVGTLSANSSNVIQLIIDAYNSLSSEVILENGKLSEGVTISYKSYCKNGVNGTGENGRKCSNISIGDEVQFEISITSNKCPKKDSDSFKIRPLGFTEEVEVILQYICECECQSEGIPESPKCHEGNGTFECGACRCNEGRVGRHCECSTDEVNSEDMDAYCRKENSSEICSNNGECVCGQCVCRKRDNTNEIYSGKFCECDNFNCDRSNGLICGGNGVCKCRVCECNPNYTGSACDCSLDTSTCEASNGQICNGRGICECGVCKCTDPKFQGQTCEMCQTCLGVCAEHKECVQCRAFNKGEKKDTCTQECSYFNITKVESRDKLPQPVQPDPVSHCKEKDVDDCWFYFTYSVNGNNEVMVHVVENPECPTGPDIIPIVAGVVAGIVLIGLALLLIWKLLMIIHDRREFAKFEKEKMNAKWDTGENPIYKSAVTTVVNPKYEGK
Sequence of Integrin beta-1 (Homo sapiens) + Integrin alpha-4 (Homo sapiens) (P13612 whole entry, looked up): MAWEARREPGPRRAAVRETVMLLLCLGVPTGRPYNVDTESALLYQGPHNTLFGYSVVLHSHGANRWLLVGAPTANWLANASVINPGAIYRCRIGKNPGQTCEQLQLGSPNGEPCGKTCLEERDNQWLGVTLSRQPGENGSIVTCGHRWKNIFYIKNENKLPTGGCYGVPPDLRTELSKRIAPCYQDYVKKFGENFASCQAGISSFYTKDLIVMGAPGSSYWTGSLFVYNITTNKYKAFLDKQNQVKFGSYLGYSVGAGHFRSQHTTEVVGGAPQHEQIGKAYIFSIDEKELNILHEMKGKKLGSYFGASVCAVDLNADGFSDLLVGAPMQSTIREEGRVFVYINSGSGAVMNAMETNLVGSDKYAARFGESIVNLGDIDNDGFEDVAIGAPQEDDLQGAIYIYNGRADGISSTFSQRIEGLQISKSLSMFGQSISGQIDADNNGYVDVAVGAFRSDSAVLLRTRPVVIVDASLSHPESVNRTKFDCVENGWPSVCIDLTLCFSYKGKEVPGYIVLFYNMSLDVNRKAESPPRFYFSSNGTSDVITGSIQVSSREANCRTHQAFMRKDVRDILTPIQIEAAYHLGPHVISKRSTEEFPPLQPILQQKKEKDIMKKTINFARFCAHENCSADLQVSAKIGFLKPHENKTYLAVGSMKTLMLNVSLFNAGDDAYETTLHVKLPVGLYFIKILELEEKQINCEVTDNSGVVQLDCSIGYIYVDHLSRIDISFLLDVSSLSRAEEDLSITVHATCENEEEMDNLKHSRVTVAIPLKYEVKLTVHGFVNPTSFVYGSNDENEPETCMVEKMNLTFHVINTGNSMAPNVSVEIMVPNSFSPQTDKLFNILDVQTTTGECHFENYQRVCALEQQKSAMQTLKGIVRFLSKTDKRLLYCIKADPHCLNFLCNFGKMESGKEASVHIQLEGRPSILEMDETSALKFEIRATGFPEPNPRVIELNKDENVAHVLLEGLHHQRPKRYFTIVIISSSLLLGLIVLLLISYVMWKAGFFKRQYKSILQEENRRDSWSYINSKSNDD
Sequence of Lethal factor (Bacillus anthracis) (P15917 whole entry, looked up): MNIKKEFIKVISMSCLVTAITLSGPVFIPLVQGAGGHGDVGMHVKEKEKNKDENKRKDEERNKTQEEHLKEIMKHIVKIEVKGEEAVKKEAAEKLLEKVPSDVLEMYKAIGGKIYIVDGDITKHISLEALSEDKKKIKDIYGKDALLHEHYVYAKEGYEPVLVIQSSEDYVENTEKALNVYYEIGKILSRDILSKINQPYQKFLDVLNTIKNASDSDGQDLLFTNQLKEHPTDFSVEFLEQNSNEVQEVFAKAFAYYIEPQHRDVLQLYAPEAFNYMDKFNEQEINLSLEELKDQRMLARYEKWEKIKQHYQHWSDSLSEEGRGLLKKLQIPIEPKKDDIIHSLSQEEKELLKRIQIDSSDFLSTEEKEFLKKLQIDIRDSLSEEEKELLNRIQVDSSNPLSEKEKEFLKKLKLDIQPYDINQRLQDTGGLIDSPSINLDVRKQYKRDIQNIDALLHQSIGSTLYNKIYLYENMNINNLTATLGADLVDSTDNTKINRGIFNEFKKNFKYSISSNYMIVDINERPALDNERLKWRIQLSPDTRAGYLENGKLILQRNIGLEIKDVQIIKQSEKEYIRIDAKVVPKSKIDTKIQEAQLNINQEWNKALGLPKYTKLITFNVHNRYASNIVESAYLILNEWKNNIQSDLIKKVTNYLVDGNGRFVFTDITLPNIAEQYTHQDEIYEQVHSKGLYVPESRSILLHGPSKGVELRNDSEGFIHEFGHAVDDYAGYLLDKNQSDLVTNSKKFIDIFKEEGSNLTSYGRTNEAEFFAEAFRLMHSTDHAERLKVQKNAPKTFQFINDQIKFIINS
Sequence of Botulinum neurotoxin type A (Clostridium botulinum) (P0DPI0 whole entry, looked up): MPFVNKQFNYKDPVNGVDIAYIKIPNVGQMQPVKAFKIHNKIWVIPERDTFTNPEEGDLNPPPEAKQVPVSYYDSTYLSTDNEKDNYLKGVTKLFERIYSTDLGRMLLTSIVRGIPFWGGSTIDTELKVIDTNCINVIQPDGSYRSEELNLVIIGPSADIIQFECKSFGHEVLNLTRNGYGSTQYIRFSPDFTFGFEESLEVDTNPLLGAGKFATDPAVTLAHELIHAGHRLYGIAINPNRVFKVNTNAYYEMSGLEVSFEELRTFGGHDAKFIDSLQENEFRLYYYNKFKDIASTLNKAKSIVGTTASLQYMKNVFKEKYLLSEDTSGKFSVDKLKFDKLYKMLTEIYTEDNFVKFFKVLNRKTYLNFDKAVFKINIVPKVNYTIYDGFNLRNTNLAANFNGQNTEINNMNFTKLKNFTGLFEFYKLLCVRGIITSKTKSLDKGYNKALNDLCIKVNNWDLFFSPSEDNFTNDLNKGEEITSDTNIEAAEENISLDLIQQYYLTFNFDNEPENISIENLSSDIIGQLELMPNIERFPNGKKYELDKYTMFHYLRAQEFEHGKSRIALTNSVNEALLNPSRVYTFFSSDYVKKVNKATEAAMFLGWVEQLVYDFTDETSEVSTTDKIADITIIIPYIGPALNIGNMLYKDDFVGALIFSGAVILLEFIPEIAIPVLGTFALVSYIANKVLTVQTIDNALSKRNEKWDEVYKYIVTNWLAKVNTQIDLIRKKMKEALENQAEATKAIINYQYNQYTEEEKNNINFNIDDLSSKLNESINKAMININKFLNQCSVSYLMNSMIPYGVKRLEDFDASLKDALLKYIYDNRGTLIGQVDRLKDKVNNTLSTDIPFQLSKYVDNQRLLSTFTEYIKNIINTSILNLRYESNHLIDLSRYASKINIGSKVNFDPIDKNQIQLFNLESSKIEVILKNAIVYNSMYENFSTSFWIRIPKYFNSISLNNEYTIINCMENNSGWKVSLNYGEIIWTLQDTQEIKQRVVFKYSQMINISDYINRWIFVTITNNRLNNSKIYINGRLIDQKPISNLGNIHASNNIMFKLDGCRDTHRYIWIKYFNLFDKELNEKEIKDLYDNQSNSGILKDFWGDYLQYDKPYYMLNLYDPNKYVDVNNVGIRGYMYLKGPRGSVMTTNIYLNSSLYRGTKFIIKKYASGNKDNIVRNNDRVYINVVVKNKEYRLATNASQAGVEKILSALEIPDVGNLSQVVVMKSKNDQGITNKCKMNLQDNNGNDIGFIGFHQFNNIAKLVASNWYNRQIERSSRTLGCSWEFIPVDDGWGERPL

By inhibition is commonly meant the drop in the measured response relative to a control, in per cent. Take `CC12CC[C@H]3[C@@H](CCC4(O)C[C@H](O)CCC34/C=N/NC(=O)Cc3ccccc3)C1(O)CCC2C1=CC(=O)OC1` (stereo not given in full): in assay [1], the percent of DMSO control GFP was 103% (inactive). Moreover, the GFP response vs DMSO is 101% (inactive) in assay [2] and 92% (inactive) in assay [4]. In addition, the percent response of DMSO control in [3] was 115% (inactive). The GFP response, % of DMSO in assay [5] was 107% (inactive). Also, the double positive events in assay [6] turned out to be 65.3%. Moreover, the vesicle binding response in [6] is 204% (inactive). The inhibition was 1.62% (inactive) in [7]; -3.69% (inactive) in [11]; 3.5% (inactive) in assay [14]; -0.2% (inactive) in assay [15]; 3.2% (inactive) in assay [16]; 5% (inactive) in [18]. For the same molecule, the superoxide response (% of plate) in assay [8] was 111% (inactive). Besides, in [9], the aptamer binding inhibition was 1% (inactive). Also, the response in assay [10] was -5.5% (inactive); in [12], 1.22% (inactive). Also, the binding (% of control) in assay [13] was 95% (inactive). Moreover, in [17], the efflux inhibition (fraction of control) was 0.08 (inactive). Moreover, the differentiation response in assay [19] is 0.24% (inactive).
For `O=c1[nH]c2ccccc2n1C1CCN(CCCC(c2ccc(F)cc2)c2ccc(F)cc2)CC1`, the percent of DMSO control GFP in assay [1] was 97.1% (inactive). Moreover, the results for the GFP response vs DMSO in assay [2] and in assay [4] were 107% (inactive) and 130% (inactive), respectively. Moreover, in [3], the percent response of DMSO control is 103% (inactive). Further, the GFP response, % of DMSO in [5] was 120% (inactive). In addition, the double positive events in assay [6] was 56.5%. In assay [6], the vesicle binding response was 184% (inactive). Also, the inhibition in assay [7] was 41.5% (inactive); in [11], -9.19% (inactive); in [14] it was -2.3% (inactive); in assay [15], -1.7% (inactive); in [16] it was -3% (inactive); in [18], 6% (inactive). Besides, in assay [8], the superoxide response (% of plate) is 88.4% (inactive). In addition, the aptamer binding inhibition in assay [9] is -13% (inactive). Moreover, the figures for the response in [10] and in [12] were 67.3% (active) and 73.1% (active), respectively. For the same molecule, the binding (% of control) in assay [13] is 114% (inactive). Also, the efflux inhibition (fraction of control) in assay [17] is 0.12 (inactive). Further, in assay [19], the differentiation response is 13.7% (inactive).
`COc1ccc(-c2nc3ccccc3c(=O)o2)cc1`: in assay [1], the percent of DMSO control GFP is 103% (inactive). Moreover, the GFP response vs DMSO in [2] was 95.2% (inactive); in assay [4], 106% (inactive). Moreover, the percent response of DMSO control in [3] was 92% (inactive). Further, the GFP response, % of DMSO in [5] was 87.9% (inactive). The molecule further gave a double positive events in assay [6] of 78.9%. Also, the vesicle binding response in [6] is 308% (inactive). The inhibition in assay [7] is -19.5% (inactive); in [11] it was -5.48% (inactive); in [14], 1.8% (inactive); in assay [15] it was 1.3% (inactive); in assay [16] it was 0.8% (inactive); in assay [18], -2% (inactive). Moreover, in [8], the superoxide response (% of plate) was 99.5% (inactive). For the same molecule, the aptamer binding inhibition in assay [9] is 1% (inactive). Moreover, the results for the response in [10] and in assay [12] were 12.6% (inactive) and -0.56% (inactive), respectively. Moreover, the binding (% of control) in assay [13] is 102% (inactive). Moreover, the efflux inhibition (fraction of control) in assay [17] is 0.22 (inactive). In addition, the differentiation response in assay [19] was 2.4% (inactive).
Regarding `CC12CCC3C(CC=C4CC(O)CCC43C)C1C/C(=C\c1cccc(F)c1)C2=O` (stereo not given), in assay [1], the percent of DMSO control GFP was 98.2% (inactive). For the same molecule, the GFP response vs DMSO in [2] is 103% (inactive); in assay [4] it was 113% (inactive). Besides, the percent response of DMSO control in assay [3] was 95.1% (inactive). Moreover, the GFP response, % of DMSO in [5] is 102% (inactive). Further, the double positive events in assay [6] worked out at 63.9%. Besides, in [6], the vesicle binding response was 171% (inactive). For the same molecule, the inhibition is -7.08% (inactive) in assay [7]; 9.38% (inactive) in [11]; -0.7% (inactive) in [14]; -0.1% (inactive) in [15]; -1.4% (inactive) in [16]; -1% (inactive) in [18]. For the same molecule, the superoxide response (% of plate) in [8] was 100% (inactive). In addition, the aptamer binding inhibition in assay [9] was 3% (inactive). Also, the figures for the response in assay [10] and in assay [12] were -8.92% (inactive) and -4.42% (inactive), respectively. In assay [13], the binding (% of control) is 98.7% (inactive). Moreover, in [17], the efflux inhibition (fraction of control) is -0.13 (inactive). In addition, the differentiation response in assay [19] is 2.89% (inactive).
